# Assay outcomes (PubChem BioAssay)
# ERp5 block – inhibitors of human ERp5. Q15084. ERp5 insulin aggregation, absorbance 650 nm, 90 min. inhibition, % at 9.99 µM. 350,000 tested, 0.05% active. AID 651711;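 active means mean replicate inhibition above about 25%, with every replicate also reaching it, limit read from the data, passing the limit was not always enough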
# PvdQ inh – P. aeruginosa PvdQ acylase inhibition; purified PvdQ acylase, fluorescence plate reader; inhibition, % at 10 µM; 340,000 tested, 0.063% active; in the data active means inhibition above about 30%, passing the limit was not always enough;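 further: 0% = vehicle neutral wells and 100% = reference inhibitor wells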
# Efflux pump inh – blocks antifungal efflux pumps in multiplex yeast assay | S. cerevisiae Candida pump triplex, Nile Red efflux | inhibition, % at 10 µM | 330,000 tested, 0.44% active;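 active means plate passing quality check with inhibition over a set limit, or well fluorescence over plate mean plus 4 SD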;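 further: Nile Red retained in pooled yeast measured as flow cytometry median fluorescence; 0% = buffer negative control and 100% = Enniatin B positive control; higher means more Nile Red kept so more efflux inhibition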
# PDI turbidity – blocks human protein disulfide isomerase activity. 350,000 tested, 0.052% active. P07237. PDI insulin aggregation turbidity, A650, 90 min. AID 588391. inhibition, % at 10 µM;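 active means mean inhibition across replicates of 30% or more, whatever share of single replicates reach that level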
# Rtt109 HAT inh – inhibitors of Candida albicans Rtt109/Vps75 histone acetyltransferase | purified Rtt109/Vps75, ThioGlo CoA-SH fluorescence, 4 h | AID 540336 | inhibition, % at 34.9 µM | 330,000 tested, 0.16% active;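 active means inhibition of at least 50% in every replicate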
# Target sequence (Q5AAJ8 whole entry, looked up): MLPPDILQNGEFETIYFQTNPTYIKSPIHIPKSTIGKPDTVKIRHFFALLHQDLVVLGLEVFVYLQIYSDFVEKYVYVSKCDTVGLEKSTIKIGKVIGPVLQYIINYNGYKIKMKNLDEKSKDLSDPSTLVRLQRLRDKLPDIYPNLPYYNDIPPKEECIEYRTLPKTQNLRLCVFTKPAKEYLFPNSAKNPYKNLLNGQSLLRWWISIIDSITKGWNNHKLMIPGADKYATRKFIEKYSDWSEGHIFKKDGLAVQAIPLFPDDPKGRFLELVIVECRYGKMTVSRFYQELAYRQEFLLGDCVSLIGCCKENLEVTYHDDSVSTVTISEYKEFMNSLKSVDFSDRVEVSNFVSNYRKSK
# Cmpd fluor yeast – flagged as fluorescent in efflux inhibitor counter-screen; 1,700 tested, 4% active; S. cerevisiae AD/pABC3, compound fluorescence, flow cytometry; fluorescence ratio to DMSO, % at 10 µM; shares compounds with Efflux pump inh; AID 588517;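 active means fluorescence ratio to DMSO above its plate's cutoff, the plate mean ratio plus 5 SD, cut at about 210% in these data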;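 further: unstained yeast with no Nile Red so the signal is compound autofluorescence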
# Mdr1 pump inh – Candida Mdr1 efflux pump inhibition. shares compounds with Efflux pump inh. inhibition, % at 10 µM. S. cerevisiae AD/CaMDR1, Nile Red efflux, flow cytometry. 1,700 tested, 1% active. AID 588518; in the data active means inhibition above about 26%;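 further: 0% = DMSO vehicle and 100% = reference inhibitor; higher means more Nile Red retained so more efflux inhibition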
# Cdr2 pump inh – blocks the Candida albicans Cdr2 efflux pump in yeast. 1,700 tested, 4% active. AID 588520. Nile Red retention ratio vs DMSO, % at 10 µM. S. cerevisiae AD/CaCDR2, Nile Red retention, flow cytometry. shares compounds with Efflux pump inh; in the data active means Nile Red retention ratio vs DMSO above about 190%;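 further: higher ratio means more blocking of Cdr2 efflux of the dye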
# CaCdr1 efflux inh – blocks the Candida albicans Cdr1 efflux pump in yeast; S. cerevisiae AD/CaCDR1, Nile Red efflux, flow cytometry; 1,700 tested, 1% active; AID 588522; inhibition, % at 10 µM; shares compounds with Efflux pump inh;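 active means inhibition above the screen-wide mean plus twice its standard deviation, cut at about 32% in these data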
# An asterisk follows results filed as active; x = not tested or not shown. A selection: hits, their analogues and other compounds. The true share with any hit is near 0.54%.
SMILES,ERp5 block,PvdQ inh,Efflux pump inh,PDI turbidity,Rtt109 HAT inh,Cmpd fluor yeast,Mdr1 pump inh,Cdr2 pump inh,CaCdr1 efflux inh
COc1ccc(NC(=O)c2cc(-c3ccc(C)cc3)on2)cc1OC,1,8,0,-6,x,x,x,x,x
C/C(=N\NC(=O)c1cc(Cl)ccc1O)c1ccc(Br)s1,x,7,7.6*,11,-5,95,0,104,0
C[C@H](CO)N1C[C@H](C)[C@@H](CN(C)C(=O)Nc2ccc(F)cc2)OCc2ccccc2-c2c(n(C)c3ccccc23)C1=O,-1,x,x,x,x,x,x,x,x
Cc1ccc(-c2ccc3c(c2)O[C@@H](CN(C)Cc2ccccc2)[C@@H](C)CN([C@@H](C)CO)S3(=O)=O)cc1,1,x,x,x,x,x,x,x,x
CCOc1ccc(NC(=O)CCNS(=O)(=O)c2ccc3c(c2)c(=O)n(C)c(=O)n3C)cc1,-3,-4,6.7*,-19,-6,114,0,98,0
CC(C)(C)c1cc(C(c2cccnc2)N2CCN(CCO)CC2)cc(C(C)(C)C)c1O (stereo not given),5,6,0.4*,1,92*,90,0,87,0
COc1cc2c(cc1OC)C(c1cc(OC)c(OC)c(OC)c1)NCC2 (stereo not given),x,-16,0.6*,0,3,102,0,93,0
COc1ccc2c3c(n(C)c2c1)[C@H](CO)N(C(=O)C1CCC1)CC31CN(C)C1,-7,x,x,x,x,x,x,x,x
CCOC(=O)c1ccc(Nc2nc(C)cc(C)n2)cc1,3,-7,0,7,-11,x,x,x,x
O=C1NC(=S)S/C1=C\c1ccc(SCc2ccco2)o1,x,-9,4.7*,-14,4,125,0,157,0
Cc1cc(C)nc(SCc2nnc(SCC(=O)Nc3ccc(C)c(C)c3)n2Cc2ccco2)n1,x,-13,1.0*,5,-3,219,1,100,9
O=C(c1ccccc1)N1CC(=O)N2[C@H](CO)[C@@H](c3ccc(C#CCC4CCCC4)cc3)[C@H]2C1,-1,x,x,x,x,x,x,x,x
O=C(CCC(=O)OCC(=O)c1cccc([N+](=O)[O-])c1)Nc1cccc(Cl)c1Cl,x,-14,0,-2,-6,x,x,x,x
Cc1ccccc1C(=O)Nc1sc(C)c(C)c1C(=O)c1ccccc1,x,-4,0,0,2,x,x,x,x
COc1cc(OC)c(OC)cc1/C=N/NC(=O)C[n+]1ccccc1,x,6,7.6*,-1,-5,93,0,83,0
CCN(CC)C(=O)Cn1c(=O)n(CCC(=O)Nc2ccc(F)cc2)c(=O)c2sccc21,-3,-14,0,5,-15,x,x,x,x
O=C(NCCCN1CCCC1=O)c1cccnc1,x,-9,5.9*,7,-9,95,0,91,0
C[C@@H]1CN([C@@H](C)CO)C(=O)Cc2cc(NC(=O)CCCCCC(=O)Nc3ccccc3N)ccc2O[C@H]1CN(C)CC1CC1,-6,x,x,x,x,x,x,x,x
CO[C@@H]1CN(C)C(=O)c2ccc(NC(C)=O)cc2OC[C@@H](C)NC[C@@H]1C,2,x,x,x,x,x,x,x,x
C=CCn1c(C)c(/C=C/c2cc[n+](C)cc2)c2ccccc21,4,-4,1.4*,-1,-11,684*,3,133,2
Cc1ccccc1S(=O)(=O)N1CC[C@@H]2[C@@H](CO)Nc3ccc(-c4ccccc4F)cc3[C@@H]21,2,x,x,x,x,x,x,x,x
COc1ccc(Cn2c(-c3ccccc3)nc3c(c(=O)c4ccccc4n3C)c2=O)cc1,x,-12,1.1*,3,-7,110,0,119,0
CCOC(Cn1c(SCc2cc(C(C)=O)ccc2OC)nc2ccccc2c1=O)OCC,-1,-18,0,-13,0,x,x,x,x
Cc1ccc(Cn2nnc3c(=O)[nH]c(C4CCN(S(=O)(=O)c5ccccc5F)CC4)nc32)cc1,2,-14,0,5,7,104,0,106,0
O=C(COC(=O)c1c(Cl)ccc(Cl)c1Cl)NCC1CCCO1 (stereo not given),1,-13,0,1,-6,x,x,x,x
SMILES,ERp5 block,PvdQ inh,Efflux pump inh,PDI turbidity,Rtt109 HAT inh,Cmpd fluor yeast,Mdr1 pump inh,Cdr2 pump inh,CaCdr1 efflux inh
CC(C)n1cc(/C=C/c2cc[n+](C)cc2)c2ccccc21,-2,-3,x,4,7,472*,1,95,0
Cc1ccc(S(=O)(=O)CCc2nnc(NC(=O)C3CCCCC3)s2)cc1,-7,-14,0,-8,-15,x,x,x,x
C[C@@H]1CCCCO[C@H](CN(C)Cc2ccncc2)[C@@H](C)CN([C@@H](C)CO)C(=O)c2cc(NC(=O)Nc3ccccc3)ccc2O1,3,x,x,x,x,x,x,x,x
COCC#Cc1ccc2c(c1)O[C@@H](CN(C)C(=O)C1CC1)[C@H](C)CN([C@@H](C)CO)S2(=O)=O,-1,x,x,x,x,x,x,x,x
CCOc1ccc(/C=C2\SC(=S)N(C(C(=O)O)c3ccccc3)C2=O)cc1OC (stereo not given),0,-7,0,4,24,x,x,x,x
Cc1ccc2c(c1)N(C)/C(=C/c1cccc[n+]1C)S2,-1,-4,1.2*,5,-9,167,1,97,1
Cn1cccc1Cc1nnc(SCC(=O)Nc2ccccc2)n1-c1ccc(F)cc1,-1,-9,0,x,-5,101,0,104,0
CC(=O)N(C)C[C@H]1Oc2cc(-c3cccc(F)c3)ccc2S(=O)(=O)N([C@@H](C)CO)C[C@@H]1C,11,x,x,x,x,x,x,x,x
CO[C@H]1CN(C)C(=O)c2ccc(NS(=O)(=O)c3cccc(F)c3)cc2OC[C@H](C)NC[C@H]1C,2,x,x,x,x,x,x,x,x
CCSc1cc(N2CCCC2)nc(-c2ccc(Cl)cc2)n1,0,-2,0,0,-5,93,0,106,0
COc1ccc(C(=O)N/N=C/c2ccccn2)cc1,3,x,x,13,x,x,x,x,x
COc1cccc(NC(=O)c2ccc3c(c2)CCCC3)c1,x,-16,52*,2,1,104,0,100,0
Cc1nnc(NC(=O)c2sc3nc(-c4cccs4)cc(C(F)(F)F)c3c2N)s1,-3,15,1.3*,3,-5,131,0,137,0
C[C@H]1CN([C@@H](C)CO)S(=O)(=O)c2ccc(C#Cc3ccc(F)cc3)cc2O[C@@H]1CN(C)C(=O)CN(C)C,4,x,x,x,x,x,x,x,x
Cc1ccc(S(=O)(=O)Nc2ccc3c(c2)C(=O)N([C@@H](C)CO)C[C@H](C)[C@H](CN(C)S(=O)(=O)c2c(C)noc2C)OCCCC[C@@H](C)O3)cc1,4,x,x,x,x,x,x,x,x
